# Several values for one entry are separate records, joined by “and”; a condition that tells them apart may be missing. Equal entries are not always repeated. Activity calls are given as the source filed them. Unless noted, the rule behind the calls is not given here.
# What was measured:
# [1] = test system: Aerobactin synthetase IucA (Klebsiella pneumoniae); assay: IucA aerobactin synthetase inhibitors, biochemical, Tocris library, absorbance (AID 1345561); conditions: purified IucA enzyme assay, absorbance (OD) read-out; stronger effect = lower value;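 tested at 8 µM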;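 note: 100% = enzyme without compound and 0% = no enzyme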
# [2] = sensitizers of A549 cells to miR-34 induction, primary screen, imaging, A549 dox-inducible miR-34, nuclei and caspase counts (AID 1347080;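 active = compounds whose cell count with miR-34 switched on is under 0.7 times the count with it off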); conditions: A549 miR-34 inducible, Hoechst nuclei count, 48 h
# [3] = survival rescue of mitochondrial mutant cells in low glucose, primary screen, MELAS cybrids, Rieske KO mouse fibroblasts, CellTiter-Glo (AID 1508586;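 active = mean z-score across replicates of 1.96 or higher in either the MELAS or the Rieske mutant cell line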;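 note: z relative to plate mean and SD of compound and empty wells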)
# [4] = viability rescue of complex I mutant cybrids, primary screen, cell-based, galactose medium, ATP luminescence (AID 1645843;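 active = z-score of at least 1.8 in each of two replicates, scored against plate mean and spread of sample wells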;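 note: positive z means more ATP and so rescue of galactose-driven cybrid death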); conditions: complex I mutant cybrid cells, 72 h, stronger effect = higher value
# [5] = hESC survival regulators, cell-based (AID 493140); conditions: human embryonic stem cell survival screen; stronger effect = higher value;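 note: cells exposed to compounds for four days before counting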
# [6] = liver-stage malaria parasite growth inhibition, primary screen, cell-based, HepG2, luciferase luminescence, HepG2 viability (AID 624349; in the data active = parasite load remaining mostly below about 12%, no sharp cut-off; inactive = mostly above about 10%;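 note: 100% = mean of DMSO negative control wells on the same plate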); conditions: P. berghei liver stage in HepG2, luciferase luminescence, concentration not given here; parasite load remaining: stronger effect = lower value; viability: measured here: HepG2 viability without parasites
# [7] = phospholipid biosynthesis inhibitors in animal cells, primary screen, cell-based, LOPAC library, screen 4 (AID 1347384); conditions: phospholipid biosynthesis inhibition screen, at 10 µM
# [8] = inhibitors of Cryptococcus chitosan production, flow cytometry, Cibacron Brilliant Red staining (AID 1347148); conditions: Cryptococcus neoformans chitosan, stronger effect = lower value; at 10 µM unless noted;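 note: compound exposure lasted three days at 37 degrees C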
# [9] = modifiers of HSF1 nuclear foci, imaging, Selleck Cancer Library (AID 1347162; in the data active = plate-normalised HSF1 focus index below about 0.46); conditions: human cells, at 10 µM; SSMD: measured here: HSF1 foci SSMD mean; cell count: measured here: cell number; plate-normalised HSF1 focus index: stronger effect = lower value
# [10] = circadian clock period modulators, cell-based, LOPAC library, luminescence reporter (AID 2774); conditions: circadian reporter cells, at 7 µM, actives lie on both sides;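 note: values are relative to mean of DMSO wells on each plate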
# [11] = stronger effect = lower value, cell number ratio, induced over uninduced
# [12] = measured here: relative caspase fold change +Dox/-Dox
# [13] = measured here: total cells with miR-34 induction, stronger effect = lower value
# [14] = measured here: total cells without miR-34 induction
# [15] = MELAS cybrid survival, CellTiter-Glo 48 h, stronger effect = higher value
# [16] = Rieske KO mouse fibroblast survival, CellTiter-Glo 72 h
structure (smiles),measurement,setting,value
Cc1ccc(Sc2cncc3sc(C(N)=O)cc23)cc1,remaining activity,[1],99.8% (inactive)
same,fold change,[2]; [11],0.867 (inactive) and 0.873 (inactive)
same,fold change,[2]; [12],2.32 and 1.58
same,cell count,[2]; [13],7640 and 7700
same,cell count,[2]; [14],8800 and 8820
same,z-score,[3]; [15],-0.504 (inactive)
same,z-score,[3]; [16],-0.347
same,z-score,[4],-0.625 (inactive)
CC1(C(=O)O)NCCc2cc(O)c(O)cc21 (stereo not drawn),remaining activity,[1],123% (inactive)
same,fold change,[2]; [11],0.987 (inactive)
same,fold change,[2]; [12],0.804
same,cell count,[2]; [13],8540
same,cell count,[2]; [14],8650
same,z-score,[4],-0.015 (inactive)
CCc1cc2c(c(CC)n1)CCC(=O)N2Cc1ccc(-c2ccccc2-c2nn[nH]n2)cc1,remaining activity,[1],89.1% (inactive)
same,fold change,[2]; [11],0.902 (inactive)
same,fold change,[2]; [12],0.831
same,cell count,[2]; [13],8410
same,cell count,[2]; [14],9320
same,z-score,[4],1.93 (inactive)
O=C(Nc1ccccc1)C12CC1/C(=N\O)c1ccccc1O2 (stereo not drawn),remaining activity,[1],107% (inactive)
same,fold change,[2]; [11],0.911 (inactive)
same,fold change,[2]; [12],0.471
same,cell count,[2]; [13],7010
same,cell count,[2]; [14],7700
same,z-score,[4],0.135 (inactive)
COc1cc2ncnc(Nc3ccc(Cl)cc3F)c2cc1OC,remaining activity,[1],98.6% (inactive)
same,fold change,[2]; [11],0.989 (inactive) and 1 (inactive)
same,fold change,[2]; [12],0.8 and 1.6
same,cell count,[2]; [13],5840 and 6100
same,cell count,[2]; [14],5900 and 6080
same,z-score,[3]; [15],-0.209 (inactive)
same,z-score,[3]; [16],-0.0991
same,z-score,[4],0.365 (inactive)
COC(=O)c1sccc1S(=O)(=O)Nc1ccc(Nc2ccccc2)cc1OC,remaining activity,[1],87.9% (inactive)
same,fold change,[2]; [11],0.862 (inactive)
same,fold change,[2]; [12],1.31
same,cell count,[2]; [13],6450
same,cell count,[2]; [14],7480
same,z-score,[4],-0.495 (inactive)
CCC(=O)OCN1C(=O)C=CC1=O,remaining activity,[1],92.2% (inactive)
same,fold change,[2]; [11],0.956 (inactive)
same,fold change,[2]; [12],1.17
same,cell count,[2]; [13],9240
same,cell count,[2]; [14],9660
same,z-score,[4],-0.205 (inactive)
CCN(CC)CCOC(=O)C1(c2ccc([N+](=O)[O-])cc2)CCCC1,survival,[5],10.9 (inactive)
same,parasite load remaining,[6],105% (inactive)
same,viability,[6],84.2%
same,remaining activity,[1],78.5% (inactive)
same,fold change,[2]; [11],0.929 (inactive) and 1.02 (inactive)
same,fold change,[2]; [12],1.89 and 0.688
same,cell count,[2]; [13],8310 and 8650
same,cell count,[2]; [14],8940 and 8460
same,z-score,[3]; [15],0.368 (inactive)
same,z-score,[3]; [16],-0.484
same,z-score,[4],-1.09 (inactive)
COc1cc(NC(=O)c2ccccn2)ccc1Cl,remaining activity,[1],122% (inactive)
same,fold change,[2]; [11],1.03 (inactive) and 0.942 (inactive)
same,fold change,[2]; [12],0.59 and 1.55
same,cell count,[2]; [13],7300 and 8170
same,cell count,[2]; [14],7110 and 8670
same,z-score,[3]; [15],0.202 (inactive)
same,z-score,[3]; [16],0.293
same,z-score,[4],1.19 (inactive)
NS(=O)(=O)c1cccc2c1c([N+](=O)[O-])cc1[nH]c(=O)c(=O)[nH]c12,remaining activity,[1],96.2% (inactive)
same,fold change,[2]; [11],0.919 (inactive)
same,fold change,[2]; [12],0.625
same,cell count,[2]; [13],8900
same,cell count,[2]; [14],9680
same,outcome,[7],inactive
same,z-score,[4],-0.025 (inactive)
CC(C)[C@H]1c2ccc(F)cc2CC[C@@]1(CCN(C)CCCc1nc2ccccc2[nH]1)OC(=O)C1CC1,remaining activity,[1],104% (inactive)
same,fold change,[2]; [11],0.792 (inactive)
same,fold change,[2]; [12],1.77
same,cell count,[2]; [13],263
same,cell count,[2]; [14],332
same,z-score,[4],-0.705 (inactive)
COC(=O)C1=C(C)NC(C)=C(C(=O)OCCCN2CCC(c3ccccc3)(c3ccccc3)CC2)[C@H]1c1cccc([N+](=O)[O-])c1,remaining activity,[1],116% (inactive)
same,fold change,[2]; [11],0.98 (inactive)
same,fold change,[2]; [12],1.09
same,cell count,[2]; [13],562
same,cell count,[2]; [14],574
same,fold fluorescence,[8],5.27 [at 82 µM] (inactive)
same,SSMD,[9],-1.25
same,cell count,[9],6310
same,plate-normalised HSF1 focus index,[9],0.927 (inactive)
same,z-score,[4],-0.83 (inactive)
c1ccc(CN2CCC3(CCc4ccccc43)CC2)cc1,remaining activity,[1],97.3% (inactive)
same,fold change,[2]; [11],0.952 (inactive)
same,fold change,[2]; [12],0.584
same,cell count,[2]; [13],8830
same,cell count,[2]; [14],9280
same,z-score,[4],0.76 (inactive)
CN(C)CCCCSC(=N)N,period change,[10],0.15 h (inactive)
same,remaining activity,[1],110% (inactive)
same,fold change,[2]; [11],0.981 (inactive)
same,fold change,[2]; [12],0.637
same,cell count,[2]; [13],8600
same,cell count,[2]; [14],8770
same,SSMD,[9],1.03
same,cell count,[9],6740
same,plate-normalised HSF1 focus index,[9],1.06 (inactive)
same,z-score,[4],0.38 (inactive)
N=C(N)SCCc1ccc(OCc2ccc([N+](=O)[O-])cc2)cc1,remaining activity,[1],106% (inactive)
same,fold change,[2]; [11],0.959 (inactive)
same,fold change,[2]; [12],0.93
same,cell count,[2]; [13],5550
same,cell count,[2]; [14],5790
same,outcome,[7],inactive
same,z-score,[4],-0.76 (inactive)
CC1c2ccccc2CN1CC1=NCCN1 (stereo not drawn),remaining activity,[1],111% (inactive)
same,fold change,[2]; [11],0.985 (inactive)
same,fold change,[2]; [12],0.732
same,cell count,[2]; [13],8400
same,cell count,[2]; [14],8530
same,z-score,[4],-0.515 (inactive)
O=C1C(=O)N(Cc2ccc(Cl)c(Cl)c2)c2ccccc21,remaining activity,[1],89.3% (inactive)
same,fold change,[2]; [11],0.946 (inactive) and 0.932 (inactive)
same,fold change,[2]; [12],0.72 and 1.49
same,cell count,[2]; [13],8180 and 7960
same,cell count,[2]; [14],8650 and 8540
same,z-score,[3]; [15],-0.161 (inactive)
same,z-score,[3]; [16],-0.14
same,z-score,[4],-0.685 (inactive)
O=C1CC2(CCCC2)CC(=O)N1CCCCNCC1COc2ccccc2O1 (stereo not drawn),remaining activity,[1],102% (inactive)
same,fold change,[2]; [11],0.892 (inactive)
same,fold change,[2]; [12],0.89
same,cell count,[2]; [13],8660
same,cell count,[2]; [14],9710
same,z-score,[4],-1.01 (inactive)
Nc1[nH]nc2nnc(-c3c(-c4ccccc4)nn4ccccc34)cc12,parasite load remaining,[6],43.4% (inactive)
same,viability,[6],122%
same,remaining activity,[1],115% (inactive)
same,fold change,[2]; [11],1.01 (inactive)
same,fold change,[2]; [12],3.36
same,cell count,[2]; [13],6630
same,cell count,[2]; [14],6550
same,SSMD,[9],2.88
same,cell count,[9],7090
same,plate-normalised HSF1 focus index,[9],1.16 (inactive)
same,z-score,[4],1.04 (inactive)
O=C(O)c1c(Sc2ccccc2)c2cc(Cl)ccc2n1Cc1ccc(Cl)cc1,remaining activity,[1],122% (inactive)
same,fold change,[2]; [11],0.94 (inactive)
same,fold change,[2]; [12],1.45
same,cell count,[2]; [13],6730
same,cell count,[2]; [14],7160
same,z-score,[4],1.25 (inactive)

# — PubChem BioAssay
